Gli-Sufu block: blocks Gli-Sufu signaling in a luciferase reporter | Sufu-KO-LIGHT fibroblasts, Gli luciferase reporter luminescence | inhibition, % at 5 µM | 340,000 tested, 0.74% active;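 active means inhibition above about 55%, limit read from the data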
Beta apoptosis: beta cell apoptosis inhibition; INS-1E cytokine-induced death, ATP luminescence, 48 h; percent of positive-control rescue, neutral wells zero; protection from apoptosis, % (no concentration beside the values); 300,000 tested, 0.8% active; AID 435005;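 active means Every replicate reaches about 75%, or at least half do and their mean reaches it too, limit read from the data; inconclusive means At least half of replicates reach the limit but their mean does not; inactive means Under half of replicates reach the limit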;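 further: higher means more ATP so stronger rescue from cytokine killing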
Mdm2-MdmX inh: human Mdm2/MdmX binding inhibition. AID 485346. inhibition, % at 8 µM. 330,000 tested, 3% active. SaOS-2 split-luciferase Mdm2/MdmX complementation, luminescence;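 active means inhibition of at least 50% at 8 µM in the primary screen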
Target sequence (O15151 whole entry, looked up): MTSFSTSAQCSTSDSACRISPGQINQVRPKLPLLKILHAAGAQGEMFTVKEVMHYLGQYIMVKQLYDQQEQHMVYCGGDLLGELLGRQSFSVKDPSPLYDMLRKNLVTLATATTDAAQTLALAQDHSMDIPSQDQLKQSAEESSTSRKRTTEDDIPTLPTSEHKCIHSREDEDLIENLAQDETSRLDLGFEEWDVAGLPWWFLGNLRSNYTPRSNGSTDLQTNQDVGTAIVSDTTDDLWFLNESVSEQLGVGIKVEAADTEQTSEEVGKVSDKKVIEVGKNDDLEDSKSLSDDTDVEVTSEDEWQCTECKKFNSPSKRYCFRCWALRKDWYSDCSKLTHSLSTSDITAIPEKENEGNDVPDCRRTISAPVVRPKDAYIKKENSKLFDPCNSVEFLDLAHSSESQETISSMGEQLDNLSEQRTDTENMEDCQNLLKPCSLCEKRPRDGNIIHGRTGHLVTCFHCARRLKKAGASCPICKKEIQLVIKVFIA
Target sequence (Q00987 whole entry, looked up): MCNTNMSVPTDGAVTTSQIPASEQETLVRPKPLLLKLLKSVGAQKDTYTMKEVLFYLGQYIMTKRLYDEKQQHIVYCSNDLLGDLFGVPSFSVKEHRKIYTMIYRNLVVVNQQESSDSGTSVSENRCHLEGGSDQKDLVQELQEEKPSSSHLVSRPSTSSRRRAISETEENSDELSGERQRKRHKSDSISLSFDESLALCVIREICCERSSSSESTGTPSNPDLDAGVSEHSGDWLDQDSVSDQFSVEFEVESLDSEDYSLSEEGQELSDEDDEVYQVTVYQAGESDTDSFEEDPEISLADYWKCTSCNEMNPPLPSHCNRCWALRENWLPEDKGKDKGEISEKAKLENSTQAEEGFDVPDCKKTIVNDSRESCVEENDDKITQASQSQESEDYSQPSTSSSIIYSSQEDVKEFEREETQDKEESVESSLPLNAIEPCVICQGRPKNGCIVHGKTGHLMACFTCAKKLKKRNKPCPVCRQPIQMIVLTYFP
Shn3 3UTR inh: reduces Shn3 3'UTR luciferase signal in osteoblasts. Clone20 osteoblast Shn3 3'UTR firefly luciferase, 24 h. inhibition, % at 12.5 µM. 360,000 tested, 0.52% active. AID 588674;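 active means mean inhibition of at least 75% with every replicate also reaching 75%; inconclusive means mean inhibition at least 75% but some replicate below; inactive means mean inhibition below 75%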
CSC inhib: blocks cancer stem cells. inhibition, % at 7.5 µM. 300,000 tested, 1.1% active. cancer stem cell-like cells viability, luminescence; in the data active means inhibition above about 75%; inconclusive means no clear call, values can overlap the other calls; tested in HMLE shEcad cells
PAX8 inh HTS: inhibitors of PAX8 transcriptional activity in RMG-I cells | RMG-I TPO-luciferase reporter, SteadyGlo, 24 h | inhibition, % at 12.6 µM | 360,000 tested, 1.2% active | AID 652154;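 active means mean replicate inhibition at least 60% with every replicate also reaching 60%; inconclusive means only one of the two criteria is met; inactive means mean below 60% and not all replicates reaching 60%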;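 further: luciferase light reporting Pax8 driven TPO promoter activity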
Gli-Sufu confirm: confirmation of Gli-SUFU pathway antagonists; Sufu-KO-LIGHT cells, Gli luciferase reporter, luminescence; shares compounds with Gli-Sufu block; 2,500 tested, 40% active; AID 602428; inhibition, % at 5 µM;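 active means mean inhibition at 5 µM reaching about 45%, limit read from the data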
Gli cytotox: counter-screen for Gli-SUFU antagonists: cytotoxicity; shares compounds with Gli-Sufu block; cytotoxicity, % at 5 µM; 2,500 tested, 32% active; Sufu-KO-LIGHT cells cytotoxicity, ATP luminescence;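 active means mean cytotoxicity at 5 µM above about 25%, limit read from the data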;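 further: cells exposed to compound overnight for roughly 16 to 18 hours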
Wnt3a cs: counter-screen for Gli-SUFU antagonists: Wnt3a reporter inhibition. shares compounds with Gli-Sufu block. Wnt-LIGHT cells, Wnt3a-driven luciferase reporter, luminescence. inhibition, % at 6.25 µM. 2,500 tested, 20% active;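 active means mean inhibition above about 25%, limit read from the data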
Of the large screens only hits and unclear results are named; the others gave an inactive call (follow-up assays come after a bar, where shown). Compounds with a hit are over-represented: about 4% of the library has one in this group of screens.

N#Cc1cccc(-c2ccc([C@H]3[C@H](CO)N4CCCCN(C(=O)Cc5ccccc5)C[C@@H]34)cc2)c1	none (no result: Gli-Sufu block, Beta apoptosis, Mdm2-MdmX inh, Shn3 3UTR inh, CSC inhib)
CC(=O)c1cn(Cc2ccccc2F)c2ccccc12	Gli-Sufu block 59, Shn3 3UTR inh inconclusive (no result: Beta apoptosis, CSC inhib) | Gli-Sufu confirm 49 | Gli cytotox 36 | Wnt3a cs inactive
O=C(Cc1cccnc1)N1CCCCN2[C@@H](CO)[C@H](c3ccc(C#CC4CC4)cc3)[C@@H]2C1	none (no result: Gli-Sufu block, Beta apoptosis, Mdm2-MdmX inh, Shn3 3UTR inh, CSC inhib)
N/C(=N\N=C\c1ccc(O)cc1O)N[N+](=O)[O-]	Gli-Sufu block 55 (no result: PAX8 inh HTS) | Gli-Sufu confirm inactive | Gli cytotox inactive | Wnt3a cs 42
Cc1ccc(N2C(=O)NC(=O)/C(=C\c3cc(C)n(-c4sc5c(c4C#N)CCCC5)c3C)C2=O)cc1	Gli-Sufu block 59 | Gli-Sufu confirm 53 | Gli cytotox 42 | Wnt3a cs inactive
COc1ccc(C(=O)C2CCCN(Cc3cnc(C)s3)C2)cc1OC (stereo unspecified)	none
CCC1(OC(=O)CN)C(=O)OCc2c1cc1n(c2=O)Cc2cc3ccccc3nc2-1 (stereo unspecified)	Gli-Sufu block 82, Beta apoptosis 92 (no result: Mdm2-MdmX inh, PAX8 inh HTS) | Gli-Sufu confirm 59 | Gli cytotox 59 | Wnt3a cs inactive
CC(=O)c1cn(Cc2ccccc2C#N)c2ccccc12	Gli-Sufu block 59 (no result: Beta apoptosis, CSC inhib) | Gli-Sufu confirm 63 | Gli cytotox inactive | Wnt3a cs 34
N#Cc1cccc(-c2ccc([C@@H]3[C@@H](CO)N4CCCCN(C(=O)Cc5ccncc5)C[C@H]34)cc2)c1	none (no result: Gli-Sufu block, Beta apoptosis, Mdm2-MdmX inh, Shn3 3UTR inh, CSC inhib)
CC(=O)NC(Cc1ccc(N(CCCl)CCCl)cc1)C(=O)NCC(=O)NCC(=O)O (stereo unspecified)	none | Gli-Sufu confirm inactive | Gli cytotox inactive | Wnt3a cs inactive
O=C1NC(=S)N(c2ccccc2)C(=O)/C1=C/c1ccco1	none
CC(C)CC#Cc1ccc([C@H]2[C@H](CO)N3CCCCN(C(=O)Cc4ccccn4)C[C@@H]23)cc1	none (no result: Gli-Sufu block, Beta apoptosis, Mdm2-MdmX inh, Shn3 3UTR inh, CSC inhib)
COc1cccc(-c2ccc3n(c2=O)C[C@@H]2[C@@H](CO)[C@H](C(=O)O)[C@H]3N2Cc2ccccc2F)c1	none (no result: Gli-Sufu block, Beta apoptosis, Mdm2-MdmX inh, Shn3 3UTR inh, CSC inhib)
CCOc1ccc(-n2c(O)c(C=Nc3ccc(N(CC)CC)cc3)c(=O)[nH]c2=O)cc1	Gli-Sufu block 97 (no result: Beta apoptosis, CSC inhib, PAX8 inh HTS) | Gli-Sufu confirm inactive | Gli cytotox inactive | Wnt3a cs inactive
O=C(NC[C@H]1CC[C@H]2[C@H](CN2Cc2cccnc2)O1)C1CC1	none (no result: Gli-Sufu block, Beta apoptosis, Mdm2-MdmX inh, Shn3 3UTR inh, CSC inhib)
CCC(C)NC(=O)CCC(=O)OC1O[C@H]2OC3(C)CC[C@H]4[C@H](C)CCC(C1C)C24OO3 (stereo partly specified)	Gli-Sufu block 79 (no result: Mdm2-MdmX inh) | Gli-Sufu confirm 84 | Gli cytotox inactive | Wnt3a cs 25
CC[C@@H](O)C[C@H]1CCC[C@@]2(C[C@@H]3OC(=O)/C=C/[C@@](C)(O)[C@@H](O)[C@H](C)[C@@H](O)[C@H](OC4CCC(N(C)C)C(C)O4)[C@@H](O)[C@](C)(O)CCCCC/C=C/[C@@H]4CC(C)(C)O[C@@]4(O)C[C@H](O2)[C@H]3C)O1 (stereo partly specified)	Gli-Sufu block 89, Shn3 3UTR inh 90, PAX8 inh HTS inconclusive (no result: Beta apoptosis, Mdm2-MdmX inh, CSC inhib) | Gli-Sufu confirm 89 | Gli cytotox inactive | Wnt3a cs inactive
CCOc1cccc(N2C(=O)/C(=C/c3ccco3)C(=O)NC2=S)c1	Gli-Sufu block 55 | Gli-Sufu confirm inactive | Gli cytotox inactive | Wnt3a cs inactive
COC(=O)[C@H]1[C@H](CO)[C@H]2Cn3c(ccc(C4=CCCCC4)c3=O)[C@@H]1N2C(=O)Cc1ccccn1	none (no result: Gli-Sufu block, Beta apoptosis, Mdm2-MdmX inh, Shn3 3UTR inh, CSC inhib)
CC=Cc1ccc2n(c1=O)C[C@H]1[C@H](CO)[C@@H](C(=O)OC)[C@@H]2N1S(=O)(=O)c1ccccc1C (mixture of isomers)	none (no result: Gli-Sufu block, Beta apoptosis, Mdm2-MdmX inh, Shn3 3UTR inh, CSC inhib)
O=Cc1cn(Cc2ccccc2F)c2ccccc12	none
Cc1ncc(CN2CCCC(C(=O)c3ccc(C(C)(C)C)cc3)C2)s1 (stereo unspecified)	none | Gli-Sufu confirm inactive | Gli cytotox inactive | Wnt3a cs inactive
CSc1ncc(Br)c(N2CC2)n1	none (no result: Beta apoptosis, Mdm2-MdmX inh, CSC inhib)
CCC(=O)N1[C@@H]2c3ccc(-c4cccc(F)c4)c(=O)n3C[C@H]1[C@H](CO)[C@H]2C(=O)OC	none (no result: Gli-Sufu block, Beta apoptosis, Mdm2-MdmX inh, Shn3 3UTR inh, CSC inhib)
O=c1[nH]c(=S)n(Cc2ccc(F)cc2)c(O)c1C=NCc1cccnc1	Gli-Sufu block 72 | Gli-Sufu confirm inactive | Gli cytotox inactive | Wnt3a cs inactive
COc1ccc(C#Cc2ccc([C@H]3[C@@H](CO)N4CCCCN(C(=O)Cc5cccnc5)C[C@@H]34)cc2)cc1	none (no result: Gli-Sufu block, Beta apoptosis, Mdm2-MdmX inh, Shn3 3UTR inh, CSC inhib)
COc1cc2c(cc1OC)C1C(=O)c3ccc4c(c3OC1CO2)CC(C(C)C)O4 (stereo unspecified)	Gli-Sufu block 85, Shn3 3UTR inh 85 (no result: Beta apoptosis, Mdm2-MdmX inh, CSC inhib) | Gli-Sufu confirm 89 | Gli cytotox 47 | Wnt3a cs 37
N#Cc1ccc(-c2ccc([C@H]3[C@H](CO)N4CCCCN(C(=O)Cc5ccccc5)C[C@@H]34)cc2)cc1	none (no result: Gli-Sufu block, Beta apoptosis, Mdm2-MdmX inh, Shn3 3UTR inh, CSC inhib)
CCOP(=O)(OCC)C(O)c1cccc([N+](=O)[O-])c1 (stereo unspecified)	Gli-Sufu block 58 | Gli-Sufu confirm inactive | Gli cytotox 25 | Wnt3a cs inactive
CC(C)C(=O)c1cn(Cc2ccccc2C#N)c2ccccc12	none (no result: PAX8 inh HTS)
CCN(CC)c1ccc(N=Cc2c(O)n(-c3ccccc3)c(=O)[nH]c2=O)cc1	none
OC(c1ccccc1)(c1ccc(Cl)cc1)C1CN2CCC1CC2 (stereo unspecified)	Gli-Sufu block 58 | Gli-Sufu confirm inactive | Gli cytotox inactive | Wnt3a cs inactive
OC(c1ccccc1)(c1ccccc1)C1CN2CCC1CC2 (stereo unspecified)	none
CCOc1ccc(-c2cc(C)[n+](CCO)c(-c3ccc(OCC)cc3)c2)cc1	Gli-Sufu block 64, PAX8 inh HTS 92 (no result: CSC inhib) | Gli-Sufu confirm 60 | Gli cytotox 34 | Wnt3a cs inactive
O=C(c1ccc(C(F)(F)F)cc1)C1CCCN(Cc2ccncc2)C1 (stereo unspecified)	Gli-Sufu block 56 | Gli-Sufu confirm inactive | Gli cytotox inactive | Wnt3a cs inactive
CCOC(=O)CNC(=O)CNC(=O)C(Cc1ccc(N(CCCl)CCCl)cc1)NC(C)=O (stereo unspecified)	none (no result: Beta apoptosis)
CCOP(=O)(CCP(=O)(OCC)OCC)OCC.C[CH2][Sn]([Cl])([Cl])[CH2]C	Gli-Sufu block 63, PAX8 inh HTS 93 (no result: Beta apoptosis, Mdm2-MdmX inh, CSC inhib) | Gli-Sufu confirm 63 | Gli cytotox inactive | Wnt3a cs inactive
CSc1ncc(Cl)c(C(=O)O)n1	none (no result: PAX8 inh HTS) | Gli-Sufu confirm inactive | Gli cytotox inactive | Wnt3a cs inactive
